From PubChem BioAssay (Tox21) come the findings set out here.

SMILES strings stand for the structures. “And” between values parts separate entries of the source, which are not always exact repeats. Identical values can stand only once. Results filed as inconclusive are left out. Values without a mark were called inactive. The source made the active and inactive calls. The call rests on the fitted dose curve; in most records, active means well fitted curve in the direction sought with a large enough effect in the repeat runs; inconclusive means weak or mixed curves; inactive means no such curve, though single readings can be large; an effect the other way counts as inactive or inconclusive.

Assay [1] in a line: qHTS RealTime-Glo MT Cell Viability Assay in HepG2 cells - 40 hour (AID 1224870). Further: nearly all actives have a fitted effect of over 50% in size. The method, boiled down:
(§1)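 HepG2 cells mixed with RealTime-Glo MT reagents (NanoLuc plus cell-permeant prosubstrate) were seeded at 600 cells/well, incubated 5 h at 37 C/5% CO2, then pinned with compounds in DMSO; nonlytic luminescence tracked viability during 40 h treatment.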

Assay [2] in a line: A CellTox Green Cytotoxicity Assay to monitor cytotoxicity in HEK293 cells - 40 hour (AID 1224871). Further: nearly all actives have a fitted effect of over 45% in size. Further: potency means the concentration at half of the fitted maximal effect. In short, it runs like this:
(§2)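 Tox21 screen in HEK293: membrane-impermeant cyanine dye fluoresces on binding dead-cell DNA; compound pinned 5 h post-seeding, plates held at 37 C, signal read repeatedly through 40 h.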

A short description of assay [3]: qHTS RealTime-Glo MT Cell Viability Assay in HEK293 cells - 16 hour (AID 1224872). Further: top concentration of the series differs between compounds; nearly all actives have a fitted effect of over 50% in size. The method, boiled down:
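HEK293 cells were seeded at 600 cells/well together with NanoLuc luciferase and cell-permeant prosubstrate, preincubated 5 h at 37 C/5% CO2, then given compound in DMSO by pintool. Luminescence from viable-cell prosubstrate reduction was read repeatedly over 40 h.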

Assay [4] is described as follows: qHTS RealTime-Glo MT Cell Viability Assay in HepG2 cells - 8 hour (AID 1224873). Further: nearly all actives have a fitted effect of over 55% in size. In short, it runs like this: as §1
A short description of assay [5]: qHTS RealTime-Glo MT Cell Viability Assay in HEK293 cells - 40 hour (AID 1224874). Further: nearly all actives have a fitted effect of over 50% in size. Particulars: RealTime-Glo luminescence; max response: hits give low values. The method, boiled down:
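HEK293 + NanoLuc + prosubstrate, 600 cells/well; 5 h, 37 C/5% CO2; compound 23 nL in DMSO by pintool; 37 C; luminescence read at 0, 8, 16, 24, 32 and 40 h time points.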

The nature of assay [6]: A CellTox Green Cytotoxicity Assay to monitor cytotoxicity in HEK293 cells - 24 hour (AID 1224875). Further: series mostly up to about 77 µM; nearly all actives have a fitted effect of over 45% in size. In short, it runs like this: as §2
Assay [7] in a line: A CellTox Green Cytotoxicity Assay to monitor cytotoxicity in HepG2 cells - 16 hour (AID 1224876). Further: nearly all actives have a fitted effect of over 45% in size. In short, it runs like this:
(§3)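 Measurements at 0, 8, 16, 24, 32 and 40 h of treatment captured CellTox Green fluorescence in HepG2 cells that had been co-plated with reagent and preincubated 5 h at 37 C/5% CO2.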

Assay [8] can be described thus: qHTS RealTime-Glo MT Cell Viability Assay in HepG2 cells - 32 hour (AID 1224877). Further: nearly all actives have a fitted effect of over 55% in size. The method, boiled down: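 HepG2 cells were seeded at 600 cells/well together with NanoLuc luciferase and a cell-permeant prosubstrate, preincubated 5 h at 37 C/5% CO2, then pin-dosed with compounds in DMSO. Nonlytic luminescence from viable cells was read at each time point.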
Assay [9] can be described thus: A CellTox Green Cytotoxicity Assay to monitor cytotoxicity in HepG2 cells - 24 hour (AID 1224878). Further: nearly all actives have a fitted effect of over 45% in size. The method, boiled down:
as §3

Assay [10] can be described thus: A CellTox Green Cytotoxicity Assay to monitor cytotoxicity in HepG2 cells - 40 hour (AID 1224879). Further: nearly all actives have a fitted effect of over 40% in size. The method, boiled down: as §3
On the % scale 0 is the no-effect control and ±100 the full control effect.

As to `CCc1ccccc1CC`, the outcome in assay [1], in assay [7] and in assay [8] was inactive. In addition, the Potency entry in assay [2], in assay [4], in assay [6], in [9] and in [10] was “inactive” throughout. For the same compound, the activity change, negative = cytotoxicity in assay [3] was 1.28% [at 15.8 µM]. The max response in assay [5] was 10.8% and 1.1%.

With `OC1C(O)C(O)C(O)C(O)C1O` (stereo not given), the compound was called inactive in assay [1], in assay [7] and in assay [8]. The Potency result in assay [2], in assay [3], in assay [4], in assay [6], in [9] and in assay [10] was “inactive” in each case. Also, the max response in assay [5] is 9.45% and 0%.

As to `COC(=O)CCCC(=O)OC`, the call in assay [1], in assay [7] and in [8] was inactive. Besides, the Potency result in [2], in assay [3], in assay [4], in assay [6], in [9] and in [10] was “inactive” in each case. In addition, the max response in assay [5] was 4.51% and 15.2%.

With `NCCCCCCN`, the outcome in assay [1], in assay [7] and in [8] was inactive. Moreover, the Potency result in [2], in assay [3], in assay [4], in [6], in assay [9] and in [10] was “inactive” each time. Also, in [5], the max response was -0.521% and 1.93%.

`CC(=O)CC(C)(C)O`: the outcome in assay [1], in assay [7] and in [8] was inactive. The Potency result in assay [2], in assay [3], in [4], in assay [6], in assay [9] and in assay [10] was “inactive” throughout. In addition, in assay [5], the max response is 0.169% and 3.54%.

In the case of `CC(C)OP(=O)(CP(=O)(OC(C)C)OC(C)C)OC(C)C`, the compound was called inactive in assay [1], in [7] and in [8]. Besides, the Potency result in assay [2], in assay [3], in [4], in assay [6], in assay [9] and in [10] was “inactive” each time. In assay [5], the max response was 4.3% and 0.573%.

Regarding `CC(C)(C#N)c1cc(Cn2cncn2)cc(C(C)(C)C#N)c1`, the result in assay [1], in assay [7] and in [8] was inactive. Besides, the Potency entry in assay [2], in assay [3], in [4], in assay [6], in assay [9] and in [10] was “inactive” in each case. Besides, in assay [5], the max response was 0.713% and 4.85%.

As for `OCc1ccccc1`, the compound was classed as inactive in [1], in assay [7] and in [8]. Also, the Potency result in assay [2], in assay [3], in assay [4], in [6], in assay [9] and in [10] was “inactive” throughout. Moreover, the max response in assay [5] is -3.29% and 13.4%.

In the case of `N#Cc1ccccc1`, the call in assay [1], in assay [7] and in [8] was inactive. The Potency result in assay [2], in assay [3], in assay [4], in assay [6], in [9] and in assay [10] was “inactive” each time. For the same compound, the max response in assay [5] is 6.77% and 3.17%.

As to `CC(C)CC(C)O` (stereo not given), the call in assay [1], in assay [7] and in assay [8] was inactive. Further, the Potency entry in [2], in [3], in assay [4], in assay [6], in assay [9] and in assay [10] was “inactive” each time. Further, in assay [5], the max response was 6.34% and 7.03%.

For the compound `NCCNCCN`, the compound was called inactive in [1], in assay [7] and in assay [8]. Besides, the Potency result in assay [2], in assay [3], in assay [4], in assay [6], in assay [9] and in [10] was “inactive” each time. In addition, in assay [5], the max response was -1.22% and 0.475%.

Consider `c1ccc(Oc2ccccc2)cc1`, for which the outcome in assay [1], in [7] and in assay [8] was inactive. Also, the Potency in assay [2] was 50.5 µM (active). The Potency result in assay [3], in assay [4], in assay [6], in assay [9] and in [10] was “inactive” in each case. The max response in assay [5] was -2.3% and -6.04%.

Consider `CC(C)CCCCCCCOC(=O)CCCCC(=O)OCCCCCCCC(C)C`, for which the result in assay [1], in assay [7] and in [8] was inactive. The Potency result in assay [2], in [3], in assay [4], in assay [6], in [9] and in assay [10] was “inactive” throughout. In addition, the max response in [5] was -6.27% and 3.22%.

As for `CC1(C)S[C@@H]2[C@H](NC(=O)COc3ccccc3)C(=O)N2[C@H]1C(=O)O`, the outcome in assay [1], in assay [7] and in assay [8] was inactive. Moreover, the Potency entry in assay [2], in assay [3], in [4], in [6], in assay [9] and in assay [10] was “inactive” each time. The max response in assay [5] was 0.704% and 1.33%.

Take `COc1ccc(CCC(C)=O)cc1`: the compound was called inactive in assay [1], in assay [7] and in assay [8]. The Potency result in [2], in [3], in [4], in assay [6], in assay [9] and in [10] was “inactive” throughout. Also, the max response in [5] is 7.39% and 0.508%.

With `Nc1ccc(Cl)c(N)c1`, the outcome in [1], in [7] and in assay [8] was inactive. The Potency result in [2], in [3], in [4], in [6], in [9] and in assay [10] was “inactive” in each case. Besides, the max response in assay [5] is -8.1% and -8.99%.

On to `CC1(C)CC(N)CC(C)(CN)C1` (stereo not given), for which the outcome in assay [1], in assay [7] and in assay [8] was inactive. In addition, the Potency entry in assay [2], in [3], in [4], in assay [6], in [9] and in assay [10] was “inactive” in each case. In addition, in assay [5], the max response was -9.67% and 2.41%.

For `N[C@H](Cc1c[nH]c2ccccc12)C(=O)O`, the call in assay [1], in assay [7] and in assay [8] was inactive. The Potency entry in assay [2], in assay [3], in [4], in assay [6], in [9] and in assay [10] was “inactive” throughout. Besides, in assay [5], the max response was 20.7% and 3.97%.

As to `CN/C(=C\[N+](=O)[O-])NCCSCc1csc(CN(C)C)n1`, the call in [1], in assay [7] and in assay [8] was inactive. Besides, the Potency result in assay [2], in assay [3], in assay [4], in assay [6], in assay [9] and in assay [10] was “inactive” each time. In assay [5], the max response was 2.65% and -4.24%.
